Mcl1 Noxa PPI: Mcl-1/Noxa binding inhibitors, primary screen, biochemical, TR-FRET, 1536-well | Induced myeloid leukemia cell differentiation protein Mcl-1 (Homo sapiens), Q07820 | TR-FRET Mcl-1/Noxa peptide binding, 2 h | inhibition, % at 21.7 µM | 220,000 compounds, 1.5% hits | AID 1022, 2008;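 active = compounds that cut the protein-peptide binding signal by more than 50% relative to plate controls in a single-dose test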;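 note: His-tagged Mcl-1 with rhodamine Noxa BH3 peptide and terbium anti-His antibody; 0% = Mcl-1 plus Noxa peptide wells and 100% = peptide-only wells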
Target sequence (Q07820 whole entry, looked up): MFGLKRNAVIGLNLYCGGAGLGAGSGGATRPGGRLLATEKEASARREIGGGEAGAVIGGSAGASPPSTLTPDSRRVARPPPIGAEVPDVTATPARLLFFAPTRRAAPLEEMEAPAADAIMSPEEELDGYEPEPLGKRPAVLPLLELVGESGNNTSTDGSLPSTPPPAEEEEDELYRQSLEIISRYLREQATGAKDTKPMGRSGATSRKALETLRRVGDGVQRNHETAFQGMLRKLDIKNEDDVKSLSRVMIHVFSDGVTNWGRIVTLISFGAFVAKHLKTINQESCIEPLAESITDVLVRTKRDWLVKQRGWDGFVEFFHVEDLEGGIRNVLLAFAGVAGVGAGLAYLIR
TLR9-MyD88 block: inhibitors of TLR9-MyD88 association in cells, primary screen, cell-based, CHO, BLA complementation, fluorescence; Toll-like receptor 9 (Homo sapiens) + Myeloid differentiation primary response protein …; CCF4 FRET ratio; inhibition, % at 4.98 µM; 340,000 compounds, 0.21% hits;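 active = inhibition above the mean over all tested compounds plus 3 SD, cut at about 21% in these data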;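 note: 0% = DMSO only wells and 100% = clavulanate BLA inhibitor control wells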
TLR4-MyD88 BLA: inhibitors of TLR4-MyD88 association in cells, primary screen, cell-based, HeLa CL3-4, BLA complementation, FRET ratio | Toll-like receptor 4 (Homo sapiens) + Myeloid differentiation primary response protein … | HeLa CL3-4 TLR4/MyD88 BLA complementation | inhibition, % at 8.4 µM | 200,000 compounds, 0.18% hits; in the data active = inhibition above about 25%;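 note: 0% = vehicle and 100% = reference inhibitor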
Bim-Mcl-1: inhibitors of Bim peptide binding to Mcl-1, primary screen, biochemical, bead-based flow cytometry, multiplex; Induced myeloid leukemia cell differentiation protein Mcl-1 (Homo sapiens), Q07820; Bim peptide-Mcl-1 binding; inhibition, % at 10 µM; 190,000 compounds, 0.1% hits; in the data active = inhibition above about 40%;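 note: 0% = no compound tracer wells and 100% = peptide blocker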
NOD2 RIPK2 PPI: NOD2-RIPK2 binding disruptors in cells, primary screen, fluorescence, CHO cells, BLA complementation; CCF4 ratio; AID 624267, 2012; 360,000 compounds, 0.38% hits; inhibition, % at 4.98 µM; in the data active = inhibition above about 21%;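 note: 0% = vehicle only and 100% = reference blocker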
Mcl1-Bid inh: Mcl-1/Bid binding inhibitors, primary screen, biochemical, TR-FRET, 1536-well; 220,000 compounds, 0.97% hits; inhibition, % at 21.7 µM; TR-FRET Mcl-1/Bid-Dy647 peptide binding;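 active = compounds that cut the binding signal by more than half at the single screening dose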;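 note: His-tagged Mcl-1 with europium anti-His antibody binding Bid BH3 peptide; 0% = Mcl-1 plus peptide wells and 100% = peptide-only wells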
* marks the source's active call; other numbers are inactive results; · = no result shown. Most compounds without a hit are left out; they make up all but 1.8% or so of the library.

SMILES	Mcl1 Noxa PPI	TLR9-MyD88 block	TLR4-MyD88 BLA	Bim-Mcl-1	NOD2 RIPK2 PPI	Mcl1-Bid inh
CCCCCC1CC(CC#CCN2CCOCC2)C(=O)O1 (stereo not drawn)	-1	-3	10	0	-2	51*
Cc1occc1C(=O)Nc1ccc([N+](=O)[O-])cc1Br	·	-11	·	·	-9	·
O=C(Cc1ccc(S(=O)(=O)N2CCOCC2)s1)NCCOc1ccccc1	·	0	·	·	-2	·
CC1CCN(C(=O)c2cc3ccccc3cc2O)CC1	·	-2	·	·	-3	·
Cc1cccc(OCC(=O)Nc2ccccc2C(=O)N2CCOCC2)c1	59*	-2	-11	-3	2	-30
COc1nc(C)nc(NC(=O)NS(=O)(=O)c2ccc(C)cc2)n1	65*	-2	9	-5	-5	-12
COc1cccc(C2=Nc3cccc4cccc(c34)N2)c1	57*	-1	-10	-5	0	10
CCCCNC(=O)c1ccc(Cn2c(=S)[nH]c3c([nH]c4ccc(OC)cc43)c2=O)cc1	44	-2	-6	-14	-20	-23
Cc1ccc(SC2=C(Sc3ccc(C)cc3)C(=O)c3ccccc3C2=O)cc1	69*	-2	·	·	7	1
O=[N+]([O-])c1ccc2c(c1)nc(CO)n2Cc1ccccc1	·	4	·	·	-5	·
CC(=O)Sc1nc(-c2ccccc2)[nH]c1S(=O)(=O)c1ccc(C)cc1	70*	·	-12	-2	·	-53
O=C(c1ccco1)N1CCN(Cc2nnnn2C2CCCCC2)CC1	·	-8	·	·	-3	·
Cc1ccc(NC(=S)Nc2cccc(-c3n[nH]c(=S)o3)c2)cc1	59*	-7	·	·	-6	-18
CC(C(=O)O)n1cc(C#N)c(=O)[nH]c1=O (stereo not drawn)	·	-7	·	·	0	·
Cc1ccc(C2(C)NC(=O)N(CC(=O)NCCN3C(=O)S/C(=C\c4cccnc4)C3=O)C2=O)cc1 (stereo not drawn)	·	-2	·	·	-6	·
CCOC(=O)c1c(NC(=O)c2cc(-c3ccc(O)cc3)on2)sc(C(C)=O)c1C	84*	12	-3	-8	-16	-16
CC(C)(O)C(=O)N=Nc1c(O)[nH]c2ccccc12	-11	11	2	-5	-13	5
Cc1ccccc1NC(=O)CSc1nnc(C2CC2)n1CC1CCCO1 (stereo not drawn)	·	8	·	·	-11	·
Cc1ccc(Cl)cc1NC(=O)COC(=O)c1ccc(COc2ccc3c(C)cc(=O)oc3c2)cc1	-1	·	-4	-2	·	57*
CN1CCN(S(=O)(=O)c2ccc(NC(=S)NC(=O)c3ccc(Cl)cc3)cc2)CC1	84*	4	-3	-7	-3	2
NC(=O)N1CCN(C(=O)c2ccco2)CC1	9	9	10	-1	6	70*
COc1ccc(S(=O)(=O)N(C)C)cc1NC(=O)COC(=O)Cn1cnc2ccccc2c1=O	·	0	·	·	4	·
COc1cc(/C=N/n2c(-c3n[nH]c4c3CCC4)n[nH]c2=S)ccc1O	2	-1	·	·	4	-115
C#CCOCCOCCOCCNc1nc(N2CCN(C(=O)C([C@@H](C)CC)n3cc(C(N)CC(C)C)nn3)CC2)nc(N2CCN(C(=O)[C@H](CCC(=O)O)n3cc(C(N)[C@H](C)CC)nn3)CC2)n1 (stereo partly drawn)	37	-17	-1	-2	2	7
CC(/C=C1\SC(=S)N(NS(=O)(=O)c2ccccc2)C1=O)=C\c1ccccc1	79*	7	·	·	-3	-10
CCOc1ccccc1-n1c(SCC(=O)Nc2ccccc2C(=O)O)nc2ccccc2c1=O	·	1	·	·	-5	·
O=[N+]([O-])c1ccc(/C=C/C2=NN(c3ccccc3)C(c3ccco3)C2)cc1 (stereo not drawn)	4	11	17	·	4	-13
C[C@H](CO)N1C[C@H](C)[C@H](CN(C)S(C)(=O)=O)OCc2cnnn2CCCC1=O	·	5	·	·	1	·
O=C(CN1CCN(c2ccc(O)cc2)CC1)Nc1ccc(SC(F)F)cc1	70*	-3	5	-2	8	-64
O=C1NC(CCc2ccccc2)C(=O)N1Cc1ccccc1Cl (stereo not drawn)	-5	2	-4	17	6	95*
